Bioassay records as filed in PubChem.
FBPA Giardia inh = inhibitors of Giardia lamblia fructose-1,6-bisphosphate aldolase. Potency, µM (series often up to 59.6 µM), for the others: at the top dose activity, negative = inhibition, actives largely listed as inhibitors. A8B2U2. purified Giardia FBPA. actives 0.71% (n = 290,000). AID 2451; note: potency is the fitted concentration of half-maximal effect; nearly all actives have a fitted effect of over 55% in size
Target sequence (A8B2U2 whole entry, looked up): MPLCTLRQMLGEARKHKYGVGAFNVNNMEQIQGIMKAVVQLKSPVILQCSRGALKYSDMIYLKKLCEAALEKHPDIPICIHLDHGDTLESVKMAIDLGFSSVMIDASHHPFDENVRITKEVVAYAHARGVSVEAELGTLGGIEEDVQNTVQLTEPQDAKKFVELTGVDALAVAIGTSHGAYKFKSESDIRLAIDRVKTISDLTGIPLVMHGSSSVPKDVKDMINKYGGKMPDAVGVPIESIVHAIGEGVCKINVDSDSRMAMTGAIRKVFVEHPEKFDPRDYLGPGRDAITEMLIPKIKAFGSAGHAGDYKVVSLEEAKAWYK
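40 nM FBPA preincubated 10 min at RT with compound (up to 57.5 uM final), then substrate plus GAPDH/TPI/NAD/arsenate coupling and diaphorase/resazurin added. Fluorescence read after 20 min at RT, 525/598 nm.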
HCMV antiviral = blocks human cytomegalovirus replication; HFF cells, HCMV-luciferase reporter, 72 h; stronger effect = lower value; activity change, negative = inhibition, % at 57.5 µM; actives 4.5% (n = 410,000); in the data active = activity change below about -60%; inconclusive = no clear call, values can overlap the other calls; inactive = above about -39%
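After 16 h attachment at 37C, HFF cells received test compound and HCMV-luciferase (1 PFU/cell); reporter luminescence read 72 h later, data normalized against buffer-only and known inhibitor Salinomycin.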
FMDV inh = blocks foot and mouth disease virus | FMDV antiviral cell-based qHTS | Potency, µM (series often up to 57.9 µM), for the others: at the highest dose activity change, negative = inhibition, actives largely listed as inhibitors | actives 1.2% (n = 410,000) | AID 1159524; calls by dose curve; tested in HEK293T cells; note: read-out not given here; potency is the fitted concentration of half-maximal effect; nearly all actives have a fitted effect of over 45% in size
LASV entry inh = inhibitors of Lassa virus binding or cell entry. Lassa virus pseudotype entry inhibition, cell reporter. Potency, µM (titrated, usually from 37.9 µM), for inactives: at the top dose activity change, negative = inhibition, hits mostly inhibitors. actives 1.2% (n = 300,000). AID 540256; calls by dose curve; tested in HEK293 cells; note: potency is the fitted concentration of half-maximal effect; nearly all actives have a fitted effect of over 50% in size
HCV inh = inhibitors of hepatitis C virus infection; Huh7.5.1 HCVcc-Cre infection, luciferase reporter, 44 h; Potency, µM (series often up to 41.8 µM), without a hit: at the highest dose activity change, negative = inhibition, actives largely listed as inhibitors; actives 3.4% (n = 340,000); note: potency is the fitted concentration of half-maximal effect
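Reporter virus HCVcc-Cre (~0.5 moi) infects cells exposed to compound; seeding density 1,000 cells/well with 4 h settling beforehand. Luminescence, 15 sec read, taken 44 h post-infection following a 15 min RT substrate incubation.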
Marburg entry inh = inhibitors of Marburg virus binding or cell entry. Marburg virus pseudotyped entry inhibition, cell reporter. Potency, µM (titrated, usually from 37.8 µM), for inactives: at the highest dose activity change, negative = inhibition, usual class: inhibitors. actives 1.8% (n = 300,000). AID 540276; calls by dose curve; tested in HEK293 cells; note: potency is the fitted concentration of half-maximal effect
Starred values were filed as active, the others as inactive; ? = inconclusive; . = no result given; ! = repeats disagree; [ ] = another dose, or the depositor's remark. Most compounds without a hit are left out; they make up all but 8.3% or so of the library. Unless noted, calls come from the whole dose curve; as a rule, active = well fitted curve in the direction sought with a large enough effect; inconclusive = small, poorly fitted or top-dose-only effect, or another doubt; inactive = no such curve, though single readings can be large; an effect the other way counts as inactive or inconclusive. % is set by controls: 0 for no effect and ±100 for the full control effect.

SMILES | FBPA Giardia inh | HCMV antiviral | FMDV inh | LASV entry inh | HCV inh | Marburg entry inh
C/C(=N\Nc1cc(C)nc(-c2ccccc2O)n1)c1ccccc1 | -8% | ? | -6% | 10%[46.1 µM] | ? | -26%[46.1 µM]
CC(=O)NC(c1cc(Cl)c2cccnc2c1O)C1CC1 (centres undefined) | . | -97* | 0% | . | . | .
COc1cc(NC(=O)c2nn(-c3ccc(F)cc3)c(=O)n(C)c2=O)cc(OC)c1OC | . | 23 | -2% | -1%[46.1 µM] | . | .
Cc1c(C(=O)N(C)C)sc2c1c(=O)n(-c1ccccc1C(F)(F)F)c(=O)n2Cc1ccccc1C#N | . | 4 | -17% | -3%[46.1 µM] | . | .
O=S(=O)(CCN1CCOCC1)c1ccc(Oc2ccc(S(=O)(=O)CCN3CCOCC3)cc2)cc1 | 9% | -65* | ? | -1% | 3.5µM* | ?
O=C(c1ccncc1)N1CCC[C@@]2(CCN(C(c3ccccc3)c3ccccc3)C2)C1 | 3% | . | 9% | . | . | .
N#CC1=C2SC=C(c3ccc(Br)cc3)N2CCCC1=O | -11% | -3 | -6% | 3%[46.1 µM] | 11µM* | ?
COC(=O)[C@@](NC(C)=O)(Nc1ccccn1)C(F)(F)F | . | . | . | . | . | 4%
CS(=O)(=O)N(CCc1ccccc1)CC(=O)N1CCN(Cc2ccc3c(c2)OCO3)CC1 | 26% | ? | -8% | ? | -20% | -24%
Cc1nc(Cl)c(C(=O)NC(=O)Nc2cccc(C(F)(F)F)c2)c(C)c1[N+](=O)[O-] | 2% | -39 | 22µM* | ? | -8% | ?
CCOc1cccc(N2CCN(CCNC(=O)Nc3ccc(C)cc3)CC2)c1C | 6% | 4 | ? | . | 13µM* | .
COc1ccccc1NC(=O)NCc1ccco1 | -4% | -30 | 36% | ? | ? | 8%[46.1 µM]
O=C(Nc1ccc(OCc2cc(=O)n3c4c(sc3n2)CCCC4)cc1)c1ccc(F)cc1 | . | -29 | -3% | 17%[46.1 µM] | . | 1%[46.1 µM]
O=C(Nc1cccc(-c2nc3cccnc3s2)c1)c1cccc(Br)c1 | . | -67* | -13% | -13%[46.1 µM] | . | 3%[46.1 µM]
O=C(COc1cccc2cccnc12)Nc1nccs1 | 12% | 40 | 23% | ? | -10% | 8%
CCc1ccc(NC(=O)C(Cc2ccccc2)NS(=O)(=O)c2ccc3c(c2)c(=O)n(C)c(=O)n3C)cc1 (centres undefined) | . | 22 | 3% | -7%[46.1 µM] | . | -21%[46.1 µM]
O=C(c1ccc(-c2ccccc2)cc1)N1CCN(c2nc3ccccc3o2)CC1 | 2% | 24 | 5% | . | 20% | .
O=c1[nH]nc(SCCS(=O)(=O)c2ccc(F)cc2)n1-c1ccc2c(c1)OCCO2 | 3% | -81* | -28% | -16%[46.1 µM] | 4% | ?
CCC(C)C(=O)O[C@H]1C[C@@H](C)C=C2C=C[C@H](C)[C@H](CC[C@@H]3C[C@@H](O)CC(=O)O3)C21 (some centres undefined) | 3% | . | . | . | . | .
COc1ccc(-c2c(-c3cc(OC)cc(OC)c3)n(C)c3ccc(-c4ccc(S(N)(=O)=O)cc4)cc23)cc1 | . | -16 | ? | . | 10µM* | .
Cc1cc(C)c2nc(-c3ccccn3)cc(C(=O)NCc3ccc(S(N)(=O)=O)cc3)c2c1 | 0% | -18 | -19% | ? | ? | 11µM*
c1ccc(Nc2nc(N3CCCCC3)nc(N3CCCCC3)n2)cc1 | 0% | 16 | -8% | -26% | 0% | ?
O=C(N/N=C/c1ccco1)c1cc(-c2ccccc2)nc2ccccc12 | . | -39 | -2% | -15%[46.1 µM] | 4% | -12%[46.1 µM]
CCc1nn(CCCC(=O)N2CCN(c3cc(Cl)ccc3C)CC2)c(=O)c2cc3occc3n12 | . | -29 | -18% | -14%[46.1 µM] | . | 13%[46.1 µM]
Cc1ccc(NC(=O)c2cc(C)n(-c3ccccc3)c2C)cc1 | ? | -93* | ? | 2.8µM* | ? | 2.2µM*
SMILES | FBPA Giardia inh | HCMV antiviral | FMDV inh | LASV entry inh | HCV inh | Marburg entry inh
COc1ccccc1CNc1nc(-c2ccc(N(C)C)cc2)nc2ccccc12 | ? | . | 18% | . | . | .
O=C(c1ccoc1)N1CCN(c2cc(-c3ccccc3)nc3cc(-c4ccccc4)nn23)CC1 | . | -98* | 35µM* | . | . | .
Cc1oc(-c2ccc3c(c2)OCCO3)cc1C(=O)NCC(=O)O | 0% | -13 | 28µM* | ? | 17% | ?
COc1ccc(/C=N/NC(=O)c2ccoc2C)cc1COc1ccc(Cl)cc1 | 10% | 26 | 22µM* | ? | ? | ?
CC1CC(C)CN(CCCNC(=O)c2ccc(CS(=O)(=O)Cc3ccccc3F)o2)C1 (centres undefined) | -4% | -73* | 6% | -2% | -1% | 2%
O=C(c1ccc(S(=O)(=O)N2CCCC2)cc1)N1CCN(c2cccc(Cl)c2)CC1 | 5% | -28 | ? | ? | . | ?
